This is an account of results in PubChem BioAssay (NCATS).

Molecules are shown by their SMILES. Records with an inconclusive call do not appear. Active and inactive are the calls of the source. Unless noted, how the calls were made is not given here.

Experiment [1] is described as follows: Immunotoxin (HA22) sensitization/mitigation study. Vehicle arm (PBS) (AID 1159510). Further: potency means the concentration at half of the fitted maximal effect.
The nature of experiment [2]: Immunotoxin (SS1P) sensitization/mitigation study. Vehicle arm (DMEM) (AID 1159513). Further: potency means the concentration at half of the fitted maximal effect.
Experiment [3] in a line: High-throughput drug toxicity screening in the BPDCN cell line Gen2.2 (AID 1224824).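 Further: cells exposed to compounds for 48 h before reading.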 The conditions noted are these: Gen2.2 BPDCN cells; at 45.8 µM (top of the series). In short, it runs like this:
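CellTiter-Glo luminescence after 48 h compound exposure of Gen2.2 cells; percent activity set with DMSO as 100% and bortezomib (9.2 uM final) as 0%. Cells seeded at 500 per well, RPMI + 10% FBS, 37 °C.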

Experiment [4] can be described thus: qHTS assay for measurement of the activity of small molecule inhibitors on Zika virus induced Caspase-3 activity in human iPSC derived neural progenitor cells (hNPCs) (AID 1224857; active means well fitted inhibition curve with a large enough effect; further: % of control where 0% means no effect; nearly all actives have a fitted effect of over 65% in size). In short, it runs like this:
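Caspase-3/7 induction by a 6-hour ZIKV infection was quantified with a luminescent Caspase-Glo 3/7 reagent incubated 30 minutes at room temperature. Compounds were preincubated with hNPCs for 1 hour; inhibition was calculated against uninfected and infected control wells.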

A short description of experiment [5]: qHTS assay for measurement of the activity of small molecule inhibitors on Zika virus induced Caspase-3 activity in human astrocytoma cells (AID 1224859; active means well fitted inhibition curve with a large enough effect;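 further: plate controls were ZIKV-infected untreated cells for no effect and uninfected cells for full effect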). The essentials:
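In SNB-19 cells plated at 250 cells/well and grown 16-20 h, compounds were applied 1 h before ZIKV (2 FFU/cell). Six hours later caspase-3/7 luminescence was recorded.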
For orientation: qHTS replaces the single test concentration by a dilution series.

The nature of experiment [6]: High-throughput drug toxicity screening in the BPDCN cell line Cal-1 (AID 1224825). The conditions noted are these: Cal-1 BPDCN cell viability, qHTS; at 45.8 µM (top of the series). In short, it runs like this: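 Exponentially growing Cal-1 cells, 500 per well in phenol red-free RPMI with 10% FBS, were exposed to compounds for 48 h at 37 °C, 5% CO2. Viability was read by CellTiter-Glo luminescence and normalised to DMSO (100%) and 9.2 uM bortezomib (0%).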

Take `CC1=C[C@@H]2[C@@H]([C@@H](O)C[C@@]3(C)[C@H]2C[C@@H](C)[C@]3(O)C(=O)CO)[C@@]2(C)Cc3cnn(-c4ccccc4)c3C=C12`: the Potency was 1.66 µM (active) in experiment [1] and 23.5 µM (active) in experiment [2]. For the molecule `NC(=O)c1ccc(I)c([N+](=O)[O-])c1`, the Potency entry in experiment [2] is “inactive”.

Turning to `Cc1cccc(-c2[nH]ncc2-c2ccc3ncccc3n2)n1`, in experiment [2], the Potency entry is “inactive”.

With `CC(C)=CCCC(C)=CCCC(C)=CCSc1ccccc1C(=O)O`, the Potency entry in experiment [2] was “inactive”. On the same count and under the same terms, then `O=C(Nc1cc(Cl)cc2c1[nH]c1cnccc12)c1cccnc1`, with 13.2 µM (active); and `Cc1cc2c(cc1C1(c3ccc(C(=O)O)cn3)CC1)C(C)(C)CCC2(C)C`, with “inactive”. In the case of `COc1ccc2c(c[n+](C)c3c4cc5c(cc4ccc23)OCO5)c1OC`, the Potency in experiment [1] was 1.32 µM (active); in experiment [2], 8.33 µM (active). Besides, the cell viability, % of control (lower = more cytotoxic) in experiment [3] was 7.65%. Further, the Potency entry in experiment [4] and in experiment [5] was “inactive” each time. For `CC(=O)NCCC(=O)N[C@@H](CCC(N)=O)C(=O)N[C@@H](CO)C(=O)N[C@@H](CCC(N)=O)C(=O)N[C@@H](CCC(N)=O)C(=O)N[C@H](C(=O)N[C@@H](Cc1ccccc1)C(=O)N[C@]1(C)CCCCCCC=CCCC[C@@](C)(C(=O)N[C@@H](CCC(N)=O)C(=O)N[C@@H](CC(N)=O)C(N)=O)NC(=O)[C@H](CC(C)C)NC(=O)[C@H](CC(C)C)NC(=O)[C@@H](CCCNC(=N)N)NC(=O)[C@H](Cc2c[nH]c3ccccc23)NC(=O)[C@H](CC(C)C)NC(=O)[C@H](CC(N)=O)NC1=O)[C@H](C)O`, in experiment [2], the Potency result was “inactive”. The same measure, in the same setting: for `O=C(O)c1ccc(O)c2ncc(N3CCOCC3)cc12` the value was “inactive”; for `Cc1cnc(Nc2ccc(OCCN3CCCC3)cc2)nc1Nc1cccc(S(=O)(=O)NC(C)(C)C)c1`, “inactive”. In the case of `O=c1[nH]nc(Sc2ncc([N+](=O)[O-])s2)n1-c1ccc2c(c1)OCCO2`, the figures for the Potency in experiment [1] and in experiment [2] were 0.264 µM (active) and 20.9 µM (active), respectively. As to `COc1cc(Nc2ncc3c(n2)-c2ccc(Cl)cc2C(c2c(F)cccc2OC)=NC3)ccc1C(=O)O`, in experiment [2], the Potency entry is “inactive”. Still for that read-out and setting: for `CN(NC(=O)CC(=O)NN(C)C(=S)c1ccccc1)C(=S)c1ccccc1` the value was “inactive”; for `COc1cc2c(cc1OC)[C@@H]1C(=O)c3ccc4c(c3O[C@@H]1CO2)C=CC(C)(C)O4`, 4.18 µM (active); for `CC(C)(C)C(=O)Oc1ccc2c(c1)nc(NC(=O)c1cccc([N+](=O)[O-])c1)n2CCCO`, “inactive”. For the molecule `CC(=O)Nc1ccc(OC[C@](C)(O)C(=O)Nc2ccc([N+](=O)[O-])c(C(F)(F)F)c2)cc1`, the Potency result in experiment [1], in experiment [2] and in experiment [4] was “inactive” in each case. As to `CCCS(=O)(=O)Nc1ccc(F)c(C(=O)c2c[nH]c3ncc(Cl)cc23)c1F`, the figures for the Potency in experiment [1] and in experiment [2] were 20.9 µM (active) and 16.6 µM (active), respectively. For the molecule `O=C1CCCC2=C1C(c1[nH]ncc1Cl)N=C(Nc1nc3ccccc3o1)N2` (centres undefined), the Potency entry in experiment [2] is “inactive”. Still for that read-out and setting: then `Clc1ccc(-c2nc3sccn3c2C=NOCc2ccc(Cl)c(Cl)c2)cc1`, with “inactive”.

As for `Cc1nc(-c2ccc(-c3ccc(C(=O)N4CCc5cc6c(cc54)C4(CCN(C)CC4)CO6)cc3)c(C)c2)no1`, the Potency in experiment [1] is 23.5 µM (active); in experiment [2] it was 26.4 µM (active). For the same molecule, the cell viability, % of control (lower = more cytotoxic) in experiment [3] was found to be 163%. The viability (% of control) in experiment [6] came to 126%. Moreover, the Potency entry in experiment [4] and in experiment [5] was “inactive” in each case. For the molecule `NC(=O)c1ccc(N(C(N)=O)c2c(F)cccc2F)nc1-c1ccc(F)cc1F`, the Potency result in experiment [2] was “inactive”. Regarding `Cc1cc(-c2nnc3n2CCCCC3)c(C)n1-c1ccc(F)cc1`, the Potency in experiment [2] was 0.332 µM (active).

In the case of `Oc1cccc(-c2nc(N3CCOCC3)c3oc4ncccc4c3n2)c1`, the Potency in experiment [1] was 0.264 µM (active); in experiment [2] it was 0.0935 µM (active). In the same order, the values of `CC(NC(=O)Cc1cc(F)cc(F)c1)C(=O)NC(C(=O)OC(C)(C)C)c1ccccc1` (centres undefined) are “inactive” and “inactive”. Consider `Cc1ccccc1-n1c(Cn2cnc3c(N)ncnc32)nc2cccc(C)c2c1=O`, for which the Potency in experiment [1] was 23.5 µM (active). Further, the Potency entry in experiment [5] was “inactive”. As for `CC(C)(Sc1ccc(CCN(CCCCC2CCCCC2)C(=O)NC2CCCCC2)cc1)C(=O)O`, in experiment [2], the Potency result is “inactive”. On to `COc1ccc(-c2c(-c3ccc(O)cc3O)n[nH]c2C)cc1`, for which the Potency in experiment [2] was 16.6 µM (active). On the same count and under the same terms, for `COCCn1c2c([n+](Cc3cnccn3)c1C)C(=O)c1ccccc1C2=O` the value was 0.0037 µM (active). `N#Cc1c(O)c2c(-c3ccc(-c4ccccc4O)cc3)csc2[nH]c1=O`: in experiment [2], the Potency result was “inactive”. As to `COc1cc2c(cc1O)CC[C@@H]1[C@@H]2CC[C@]2(C)[C@@H](O)CC[C@@H]12`, the Potency in experiment [1] is 0.418 µM (active); in experiment [2], 0.833 µM (active).

`O=C(Oc1ccc([N+](=O)[O-])cc1)N1CCC(C(O)(c2ccc3c(c2)OCO3)c2ccc3c(c2)OCO3)CC1`: the Potency in experiment [1] is 5.26 µM (active). For the same molecule, the Potency result in experiment [2] and in experiment [4] was “inactive” throughout. Further, in experiment [3], the cell viability, % of control (lower = more cytotoxic) turned out to be 40.5%.

Consider `CCOc1ccc(Cc2cc([C@@H]3O[C@H](CO)[C@@H](O)[C@H](O)[C@@H]3O)ccc2Cl)cc1`, for which the Potency entry in experiment [2] is “inactive”. As to `O=C(C=Cc1cccnc1)NCCCCC1CCN(C(=O)c2ccccc2)CC1`, the Potency result in experiment [1] and in experiment [2] was “inactive” throughout. Consider `COc1cc2nc(N3CCCN(C)CC3)nc(NC3CCN(Cc4ccccc4)CC3)c2cc1OC`, for which the Potency in experiment [1] is 2.09 µM (active); in experiment [2], 13.2 µM (active). For the molecule `C=CCON=C(C[C@H]1O[C@@H]2O[C@]3(C)CC[C@@H]4[C@H](C)CC[C@@H]([C@H]1C)[C@@]24OO3)[C@H]1O[C@@H]2O[C@]3(C)CC[C@H]4[C@H](C)CC[C@@H]([C@@H]1C)[C@@]24OO3`, the Potency is 0.0166 µM (active) in experiment [1] and 0.235 µM (active) in experiment [2]. The cell viability, % of control (lower = more cytotoxic) in experiment [3] came out at 19.7%. In experiment [6], the viability (% of control) came to 23.2%. Besides, the Potency result in experiment [4] is “inactive”.

`Nc1ccccc1NC(=O)c1ccc(CNc2nccc(-c3cccnc3)n2)cc1`: the Potency in experiment [1] is 0.132 µM (active); in experiment [2] it was 0.187 µM (active).

As for `Nc1ccccc1NC(=O)c1ccc(CNC(=O)OCc2cccnc2)cc1`, the figures for the Potency in experiment [1] and in experiment [2] were 0.526 µM (active) and 5.9 µM (active), respectively. For the molecule `CC#C[C@]1(O)CC[C@H]2[C@@H]3CCC4=CC(=O)CCC4=C3[C@H](c3ccc(N(C)C)cc3)C[C@@]21C`, the Potency in experiment [2] is 23.5 µM (active). For the molecule `O=C(O)[C@@H](c1ccc(OCc2ccc3ccccc3n2)cc1)C1CCCC1`, the Potency entry in experiment [1] and in experiment [2] was “inactive” in each case.
